Results as given in PMC4552634, “A New Set of Chemical Starting Points with Plasmodium falciparum Transmission-Blocking Potential for Antimalarial Drug Discovery” (PLoS ONE, 2015).
Among all 13,000 compounds or so, about 3,200 (25%) showed an effect of 50% or more. Some of the results follow.

test system: P. falciparum stage V gametocytes; parameters: BacTiter-Glo ATP luminescence viability of purified stage V gametocytes in 384-well plates, per cent inhibition versus DMSO; details: 48 h, 5 µM; inhibitor

SMILES | % Inhibition [%]
CN1CCN(CCCN(Cc2cccc(-c3ccc(CNCc4ccc5c(c4)OCO5)cc3)c2)C(=O)CCC2CCCC2)CC1 [TCMDC-140557] | 65.31
Cc1cc2nc(-c3ccc(/C=C/C(=O)NCCc4ccccc4)cc3)[nH]c2cc1C [TCMDC-140438] | -13.04
Cc1cc(NN=Cc2ccccc2F)c2cc(C(F)(F)F)ccc2n1 [TCMDC-142027] | -61.45
CC(O)C1CCCCN1C(=O)c1cccc(-c2ccc(-c3nc4cc(C(F)(F)F)ccc4[nH]3)cc2)c1 (centres unmarked) [TCMDC-132334] | -28.97
O=S(=O)(Nc1cccc(CCN2CCC(N3CCCCC3)CC2)c1)c1ccc(Oc2ccccc2)cc1 [TCMDC-134072] | 70.07
COC(=O)c1sc(-c2ccc(Cl)cc2)cc1N(CCCN1CCC(N2CCCCC2)CC1)S(=O)(=O)c1ccc(C)cc1 [TCMDC-135561] | 98.34
CC(C)CCNc1nc(NCCc2ccccc2)c2cc(O)ccc2n1 [TCMDC-138405] | 95.11
COc1cc(Cc2cnc(N)nc2N)cc(OCCCCCC(=O)O)c1OC [TCMDC-137677] | -23.13
CN(C)c1ccc(-c2nnc(Sc3ccc(C#N)c([N+](=O)[O-])c3)n2Cc2ccco2)cc1 [TCMDC-135611] | 2.069
O=C(Nc1cccc(C(F)(F)F)c1)NC1CCN(c2ccnc3ccccc23)CC1 [TCMDC-133586] | -4.951
COc1ccccc1C1CCN(C2CCC(NC(=O)/C=C/c3ccc(C(F)(F)F)cc3)CC2)CC1 (stereo not drawn) [TCMDC-133487] | 28.53
N#Cc1ccc2c(c1)CN(CCC1CCC(NC(=O)c3cc4ccccc4cc3N)CC1)CC2 (centres unmarked) [TCMDC-139164] | 18.76
O=[N+]([O-])c1cccc(CNC2CCN(Cc3ccc(Cl)c(Cl)c3)CC2)c1 [TCMDC-141200] | 48.14
COc1cc(Cc2cnc(N)nc2N)cc(OCCCCCCC(=O)O)c1OC [TCMDC-137630] | -3.564
C/C=C1\CN2CC[C@H]1C[C@@H]2[C@@H](O)c1ccnc2ccc(O)cc12 [TCMDC-138273] | 7.487
CCOc1ccc2nc(C)cc(NN=Cc3ccncc3)c2c1 [TCMDC-142046] | -27.59
Cc1cc(NC(=O)Nc2ccc(Cl)cc2F)c2ccccc2n1 [TCMDC-134658] | -34.71
CCOC(=O)CNC(=O)N(CCN(Cc1ccccc1)C(=O)NCC(=O)OCC)Cc1ccccc1 [TCMDC-138999] | 6.745
CCOc1ccc(NC(=O)c2cccc(CN3CCCN(Cc4cccc(O)c4)CC3)c2)cc1 [TCMDC-135987] | -4.859
Cn1nc(-c2ccc(S(=O)(=O)N3CCC(CN4CCC(c5c[nH]c6ccccc56)CC4)CC3)s2)cc1C(F)(F)F [TCMDC-140171] | 114.8
